# Data reported in the OligoGym collection.
# Biological target: NOL7
# Assay: pooled miR-30 sensor sort-seq; sequence = guide strand
# Settings: shRNA
# Note: reference of the scale not given here.
row,Sequence,sensor-assay potency score (higher = more potent)
1,TTTCTGACCATCCACCGTCTTT,-1.02
2,TTAACTTCTTTCACCTTTCCTG,-0.368
3,TTAGTCTGTGAAGCTGTGGTTA,-0.246
4,TTCGATGAACAGCTCCTCGCGT,-0.6
5,TTTTGTACTTTAACTTTCTTGG,-0.17
6,TCGATGAACAGCTCCTCGCGTC,-0.7

# Biological target: NOLC1
# Assay: as above
# Settings: shRNA
row,Sequence,sensor-assay potency score (higher = more potent)
1,TTTAGTCTGAGCTTTAACTGTC,0.463
2,TTAGCTTTCTTAGCCACTGGTC,-0.169
3,TTGCTTTTTAGGTACAGTCTTC,-0.681
4,TAACTTTCGCTCTGGGACCTTG,-0.857
5,TTTGGTGAACTTCAAAACCTGA,-0.529
6,TTGCTTTAGAGACTACTGCCTT,-0.589
7,TTAGGTACAGTCTTCTTGGGGG,0.125
8,TTGACCTGGACAGAGATTGAGC,-0.52
9,TTTAGGTACAGTCTTCTTGGGG,-0.268
10,TTGCCTGTAACTTTCGCTCTGG,0.151

# Biological target: NOMO3
# Assay: as above
# Settings: shRNA
row,Sequence,sensor-assay potency score (higher = more potent)
1,TTATTTTGTATTTTCCAGGGAG,0.546
2,TGTTGCAACAATGTCAGCCAGC,-0.925
3,TTGTCTTCTGTTTCTTGGCTTG,-0.491
4,TAACAGTGATTTTCTCTCCAGA,-0.602
5,TATGATGTTTACATCATCGATG,-0.855
6,TAACTCATCTACCATCTCCTGC,-0.337
7,TTATTCATCTGCTTGACGGTGT,0.998
8,TTCACCTTCCTCATTGCCGTTT,-0.31
9,TTGGTGTACAGCTTTATCTCGA,0.0866
10,TGGAACACCATCTCCTTCGGGT,-0.53
11,TATCTGACCACAGACACTGAAC,-1.06
12,TAAAGCTTGACCCATAACGTAG,-0.74
13,TTGATCTCCACGTCCGACTTGA,0.49
14,TAGAACGCTTGCTCAAACCGGT,0.161
15,TTTGGTGCAATTTTGATGGTGA,0.652
16,TTGTCTCTTTGCATCTTCTGGG,-0.0196

# Biological target: NOTCH4
# Assay: as above
# Settings: shRNA
row,Sequence,sensor-assay potency score (higher = more potent)
1,TTCTTGGTTCCAACTTAGGGGT,-0.898
2,TATCTTCCTCGCATTATCGCAG,-0.574
3,TTGAGCAGTTCTGTCCATCGTA,0.59
4,TTTAGGGTTCTTAAATAGCGAT,-1.06
5,TTAGGGTTCTTAAATAGCGATA,-1.36
6,TAGGGGTACACCATGTCCCTGC,0.0292
7,TATATAGGAAAGAACATCTTAC,0.0056
8,ATATATAGGAAAGAACATCTTA,-0.0997
